A short description of experiment [1]: AP1 Signaling Pathway (AID 357; active means well fitted curve in either direction with a large enough effect, not every such curve was filed as active;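 further: ME-180 reporter cells stimulated with EGF at its EC50 level; on the % scale 0 is the no-effect control and ±100 the full control effect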). The settings on record: ME-180 (cervical carcinoma) AP-1-bla reporter, EGF-induced, beta-lactamase ratio, 5 h; at 7.69 µM (top of the series) unless noted. A digest of the protocol:
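Modulation of EGF-driven AP-1 transcription was assessed with a beta-lactamase reporter in ME-180 cells. Compound and EC50 EGF were co-incubated 5 hours at 37 °C before 2.5-hour CCF4 loading at room temperature and dual-emission reading.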

Experiment [2] in a line: Stat Signaling Pathway (AID 446; active means well fitted curve in either direction with a large enough effect, not every such curve was filed as active;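 further: ME-180 cervical cancer cells given 40 pM IL-6 alongside compound; SIE-controlled beta-lactamase reporter measured as 460/530 nm FRET emission ratio; on the % scale 0 is the no-effect control and ±100 the full control effect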). Summed up:
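ME-180 SIE-bla cells; overnight plating; cpd + IL-6 40 pM, 5 h, 37 C; LiveBLAzer 2.5 h RT; 460/530 nm emission ratio. Normalized to 300 pM IL-6 and 125 nM JAK inhibitor controls.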

Experiment [3] addresses Lysosomal acid glucosylceramidase (Homo sapiens) (UniProt P04062). Kind of experiment: Glucocerebrosidase-p2 (AID 348; in the data active means potency below about 10 µM; further: potency means the concentration at half of the fitted maximal effect). The settings on record: purified GBA, blue fluorogenic substrate, 40 min. Summed up: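 Compounds titrated from 0.6 nM upwards against 0.2 nM enzyme in pH 5.9 citric acid/KH2PO4, taurocholate, tween-20; blue fluorogenic substrate 80 uM, 40 min room temperature, stopped and read Ex 365/Em 440 for AC50.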

Experiment [4] has as its target ATP-dependent 6-phosphofructokinase (Trypanosoma brucei brucei) (UniProt O15648). Kind of experiment: qHTS Assay to Find Inhibitors of T. brucei phosphofructokinase: hit validation (AID 492961).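 Further: luminescence reports ADP formed as PFK phosphorylates fructose-6-phosphate with ATP; on the % scale 0 is the no-effect control and ±100 the full control effect.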 Summed up:
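Reaction: 0.1 M triethanolamine pH 8.0, 5 mM MgCl2, F6P 0.5 mM, ATP 0.1 mM, PFK 1.25 nM, 45 min RT. Read-out: ADP-Glo luminescence. Analysis: concentration-response fits, classed by r2 and efficacy.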
On the technique in general: In qHTS, concentration-response curves come from the screen itself.

The subject of a further experiment is CP192. Kind of experiment: qHTS profiling for inhibitors of Plasmodium falciparum proliferation (AID 504749). Further: nearly all actives have a fitted effect of over 60% in size. Further: potency means the concentration at half of the fitted maximal effect. The settings on record: P. falciparum in erythrocytes, SYBR Green DNA, 72 h; series mostly up to 28.7 µM. A digest of the protocol: (§1)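 Parasite proliferation within erythrocytes, 72 h exposure. Endpoint: SYBR Green I fluorescence after overnight lysis at room temperature. Controls: 0.29 uM artemisinin, DMSO.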

The subject of the next experiment is CP262. The description is as above. The note with it: P. falciparum in erythrocytes, SYBR Green DNA, 72 h; series mostly up to 28.7 µM. A digest of the protocol: as §1
A further experiment has as its system CP266. The experiment is described as above. The note with it: P. falciparum in erythrocytes, SYBR Green DNA, 72 h; series mostly up to 28.7 µM. A digest of the protocol:
as §1

In a further experiment the test system is CP268. Described as above. The settings on record: P. falciparum in erythrocytes, SYBR Green DNA, 72 h; series mostly up to 28.7 µM. Summed up:
as §1

A further experiment deals with CP269. The experiment is described as above. The settings on record: P. falciparum in erythrocytes, SYBR Green DNA, 72 h; series mostly up to 28.7 µM. Summed up: as §1
The subject of a further experiment is CP291. The experiment is described as above. The settings on record: P. falciparum in erythrocytes, SYBR Green DNA, 72 h; series mostly up to 28.7 µM. A digest of the protocol:
as §1

A further experiment deals with CP305. Described as above. The note with it: P. falciparum in erythrocytes, SYBR Green DNA, 72 h; series mostly up to 28.7 µM. A digest of the protocol: as §1
The subject of another experiment is CP315. The experiment is described as above. The settings on record: P. falciparum in erythrocytes, SYBR Green DNA, 72 h; series mostly up to 28.7 µM. A digest of the protocol: as §1
The next experiment deals with CP325. The experiment is described as above. The settings on record: P. falciparum in erythrocytes, SYBR Green DNA, 72 h; series mostly up to 28.7 µM. Summed up:
as §1

For a further experiment, the system named is CP329. The experiment is described as above. The note with it: P. falciparum in erythrocytes, SYBR Green DNA, 72 h; series mostly up to 28.7 µM. Summed up: as §1
The subject of a further experiment is DIV14. Described as above. The note with it: P. falciparum in erythrocytes, SYBR Green DNA, 72 h; series mostly up to 28.7 µM. A digest of the protocol: as §1
In the next experiment the test system is DIV17. The experiment is described as above. The note with it: P. falciparum in erythrocytes, SYBR Green DNA, 72 h; series mostly up to 28.7 µM. A digest of the protocol: as §1
Another experiment relates to DIV30. The experiment is described as above. The settings on record: P. falciparum in erythrocytes, SYBR Green DNA, 72 h; series mostly up to 28.7 µM. A digest of the protocol:
as §1

Another experiment concerns GB4. The experiment is described as above. The note with it: P. falciparum in erythrocytes, SYBR Green DNA, 72 h; series mostly up to 28.7 µM. A digest of the protocol:
as §1

The test system of the next experiment is PC26. The description is as above. The settings on record: P. falciparum in erythrocytes, SYBR Green DNA, 72 h; series mostly up to 28.7 µM. A digest of the protocol: as §1
The next experiment relates to W2. The experiment is described as above. The settings on record: P. falciparum in erythrocytes, SYBR Green DNA, 72 h; series mostly up to 28.7 µM. A digest of the protocol: as §1

Molecules are shown by their SMILES. Unmarked numbers belong to inactive results. Inconclusive results are not listed. Active and inactive are the calls of the source. Unless noted, the call rests on the fitted dose curve; in most records, active means well fitted curve in the direction sought with a large enough effect; inconclusive means small, poorly fitted or top-dose-only effect, or another doubt; inactive means no such curve, though single readings can be large; an effect the other way counts as inactive or inconclusive.

Results on two compounds are retold here after PubChem BioAssay (NCATS).

Sequence of Lysosomal acid glucosylceramidase (Homo sapiens) (P04062 whole entry, looked up): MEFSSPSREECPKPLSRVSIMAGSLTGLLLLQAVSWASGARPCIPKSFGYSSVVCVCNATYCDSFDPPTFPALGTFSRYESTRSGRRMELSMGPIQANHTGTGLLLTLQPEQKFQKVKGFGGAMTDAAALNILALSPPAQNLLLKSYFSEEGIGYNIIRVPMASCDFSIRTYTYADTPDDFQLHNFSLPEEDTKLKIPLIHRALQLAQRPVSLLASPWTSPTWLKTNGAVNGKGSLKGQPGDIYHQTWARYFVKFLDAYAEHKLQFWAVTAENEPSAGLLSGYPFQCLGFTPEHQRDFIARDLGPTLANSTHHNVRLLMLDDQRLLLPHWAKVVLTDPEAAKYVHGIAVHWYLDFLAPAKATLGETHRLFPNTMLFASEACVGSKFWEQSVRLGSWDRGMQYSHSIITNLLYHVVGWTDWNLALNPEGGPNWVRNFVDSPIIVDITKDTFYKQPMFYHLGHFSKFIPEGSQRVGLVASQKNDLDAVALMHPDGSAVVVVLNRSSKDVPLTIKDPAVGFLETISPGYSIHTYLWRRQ
Sequence of ATP-dependent 6-phosphofructokinase (Trypanosoma brucei brucei) (O15648 whole entry, looked up): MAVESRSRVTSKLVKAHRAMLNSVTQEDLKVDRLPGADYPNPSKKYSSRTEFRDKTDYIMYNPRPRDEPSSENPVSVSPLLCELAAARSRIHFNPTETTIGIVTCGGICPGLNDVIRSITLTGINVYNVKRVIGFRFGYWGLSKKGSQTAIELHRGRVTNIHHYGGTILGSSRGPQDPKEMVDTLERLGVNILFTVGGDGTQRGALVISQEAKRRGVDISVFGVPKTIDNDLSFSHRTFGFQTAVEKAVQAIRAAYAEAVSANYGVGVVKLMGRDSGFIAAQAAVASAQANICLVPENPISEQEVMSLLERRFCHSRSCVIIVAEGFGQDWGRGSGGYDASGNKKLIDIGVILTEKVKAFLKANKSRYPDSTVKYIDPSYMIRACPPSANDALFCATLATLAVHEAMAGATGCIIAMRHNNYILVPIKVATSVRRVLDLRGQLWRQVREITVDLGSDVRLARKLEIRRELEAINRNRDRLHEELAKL

`O=C1c2ccccc2C(=O)C1c1ccc2ccccc2n1`: the activity change, negative = inhibition in [1] was 13% [at 17.2 µM]. In addition, the call in experiment [2] was inactive.

As for `CN1CC[C@H](CN2c3ccccc3Sc3ccccc32)C1`, the Potency is greater than 11.4 µM in experiment [3]; 15.1 µM (active) in the experiment on CP268; 15.1 µM (active) in the experiment on CP269; 15.1 µM (active) in the experiment with CP291; 15.1 µM (active) in the experiment on CP305; 15.1 µM (active) in the experiment with CP325. Also, the Potency with DIV14 was 4.26 µM (active); in the experiment on DIV17, 5.36 µM (active); in the experiment with DIV30, 13.5 µM (active); in the experiment on GB4, 13.5 µM (active); in the experiment with PC26, 13.5 µM (active); in the experiment with W2, 1.9 µM (active). The call in [4] was inactive. Besides, the Potency result in the experiment with CP192, in the experiment with CP262, in the experiment on CP266, in the experiment with CP315 and with CP329 was “inactive” in each case.
